# Screening data: PubChem BioAssay, several laboratories
# DYRK1A inh: blocks rat Dyrk1A kinase activity. Q63470. ADP-Glo luminescence, NFATc1 peptide. inhibition, % at 12.5 µM. 0.43% of 310,000 active; in the data active = inhibition above about 50%
# STK33 inh: human STK33 kinase inhibition. purified STK33, MBP phosphorylation, ADP-Glo luminescence. inhibition, % at 10 µM. 0.073% of 320,000 active. AID 2661;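 active = inhibition at or above 25%, using the most active replicate where run in duplicate; inactive = inhibition below 25%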
# HIF activator: HIF pathway transcriptional activation. U2OS HRE-luciferase reporter, luminescence; normalized: DMSO 0%, desferrioxamine 100%. activation, % at 7.5 µM (by protocol). 0.32% of 300,000 active. AID 1910;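 active = mean activation of at least 10% of the iron chelator positive control signal, with at least half of replicates also reaching 10%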
# PP1 counter: blocks human PP1-alpha phosphatase, a PP5 counter-screen; P62136; purified PP1alpha, OMFP fluorescence; inhibition, % at 6.7 µM; 0.9% of 320,000 active;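 active = inhibition above the mean inhibition of all tested compounds plus 3 SD, computed separately for each screening campaign, cut at about 15% in these data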
# Target sequence (P62136 whole entry, looked up): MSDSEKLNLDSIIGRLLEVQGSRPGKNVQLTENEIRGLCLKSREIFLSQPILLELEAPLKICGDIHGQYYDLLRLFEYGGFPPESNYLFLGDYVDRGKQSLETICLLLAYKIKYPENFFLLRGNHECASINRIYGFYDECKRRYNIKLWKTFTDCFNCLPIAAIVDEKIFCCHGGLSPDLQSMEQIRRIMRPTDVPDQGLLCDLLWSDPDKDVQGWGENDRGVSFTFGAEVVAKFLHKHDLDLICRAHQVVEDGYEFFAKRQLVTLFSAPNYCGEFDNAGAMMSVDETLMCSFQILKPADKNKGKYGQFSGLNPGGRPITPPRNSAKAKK
# PP5 inh: PP5 (human) phosphatase inhibition. inhibition, % at 6.7 µM. P53041. 0.18% of 320,000 active. purified PP5c, OMFP substrate fluorescence;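 active = inhibition above the campaign's mean inhibition across all tested compounds plus 3 SD, cut at about 9.5% in these data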
# PP1 confirm: confirmation of human PP1 phosphatase inhibitors; AID 2358; purified PP1alpha, OMFP substrate fluorescence; 52% of 1,900 active; shares compounds with PP1 counter; inhibition, % at 6.7 µM;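 active = mean PP1 inhibition above a set limit taken from the earlier primary screen, cut at about 15% in these data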
# PP5 counter: PP5 phosphatase inhibition, counter-screen for PP1 inhibitors; shares compounds with PP1 counter; purified PP5c, OMFP fluorescence; inhibition, % at 6.7 µM; 4% of 1,900 active; AID 2360;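 active = mean PP5 inhibition over triplicate wells above about 9.5% taken from the earlier PP1 screen, limit read from the data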
# A number is an active result; 0 = inactive; - = no result given. A selection: hits, their analogues and other compounds. The true share with any hit is near 1.5%.
SMILES,DYRK1A inh,STK33 inh,HIF activator,PP1 counter,PP5 inh,PP1 confirm,PP5 counter
Cc1sc(NC(=O)Cn2[nH]c(=O)c3ccccc3c2=O)nc1-c1ccccc1,0,0,0,29,0,27,0
COc1ccc(CC(=O)Nc2c3c(nn2-c2cccc(C)c2C)CS(=O)C3)cc1 (stereo not drawn),0,0,0,0,0,-,-
C[C@H](NC(=O)c1nc[nH]c1C(=O)NCCCCCN)C(=O)OCc1ccccc1,0,0,0,0,0,-,-
O=C(/C=C/c1cccs1)NC(=S)NNC(=O)Cc1cccs1,0,0,0,25,0,24,0
Cc1ccccc1C(=O)O/N=C(\N)c1ccc([N+](=O)[O-])cc1,-,0,0,0,0,-,-
CCOc1ccc(S(N)(=O)=O)cc1-c1nc2c(C(C)(C)C)nn(C)c2c(=O)[nH]1,0,0,0,0,0,-,-
Cc1cccc2sc(NC(=O)c3cc(S(=O)(=O)N(C)C)ccc3N3CCCC3)nc12,0,0,0,0,0,-,-
COc1ccccc1/C=C/C=N/NC(=O)c1ccc2nc[nH]c2c1,-,0,0,0,0,-,-
CCN1CCN(Cc2ccc(NC(=O)c3cc(NC(=O)c4cncc(-c5ccc(C#N)cc5)c4)cc(OC)c3)cc2C(F)(F)F)CC1,0,0,0,51.3,0,0,0
CCOc1ccc(N=Nc2c(=O)[nH]n3c(=O)cc(C)[nH]c23)cc1,0,0,0,19,0,0,0
CCCCCCCCCCCCCCCC[n+]1ccc(C(N)=O)cc1,0,0,-,41.4,0,25.3,0
CC(=O)Nc1ccc(-c2c(C)cc3oc(=O)cc(-c4ccccc4)c3c2C)cc1,0,-,-,-,-,-,-
CC1CN(C(=O)CCC(=O)N2CCCCC2)c2ccccc2O1 (stereo not drawn),0,0,0,0,0,-,-
O=[N+]([O-])c1ccc(C[n+]2cccc3c4ccccc4ccc32)cc1,0,0,0,0,0,-,-
COCc1nnc(NC(=O)c2ccc(S(=O)(=O)N(C)C3CCCCC3)cc2)o1,0,0,0,17.8,0,0,0
COc1ccc(-c2c(=O)n(OCc3ccccc3[N+](=O)[O-])c3ccccc3[n+]2[O-])c(OC)c1,0,0,0,0,0,-,-
Cc1cccc(N2C(=O)C(O)=C(C(=O)c3cccs3)C2c2ccc(C(C)C)cc2)n1 (stereo not drawn),0,0,0,23,0,19,0
O=C(c1ccc(=O)[nH]c1)N(Cc1cccs1)C1(C(=O)NC2CCCC2)CCCCC1,0,0,0,19,0,0,0
COc1ccc(NC(=O)Nc2ccc3c(c2)C(=O)N([C@H](C)CO)C[C@H](C)[C@@H](CN(C)C(=O)Nc2c(C)noc2C)O3)cc1,0,0,-,-,-,-,-
Cc1cc(NC(=O)Cc2cccs2)no1,0,-,-,28,0,0,0
CCCCS(=O)(=O)Nc1ccc2cn[nH]c2c1,-,0,0,0,0,-,-
O=Cc1cn(-c2ccccc2)nc1-c1cc2cc(O)ccc2oc1=O,0,0,0,28,0,18,0
Cc1ccc(S(=O)(=O)N2CCN(C(=O)COc3ccc(Br)cc3)CC2)cc1,0,0,-,0,0,-,-
COc1ccc(C(=O)Nc2ncccc2C)cc1S(=O)(=O)N1CCOCC1,0,0,0,0,0,-,-
COCCn1c(N)c(N(Cc2ccccc2)C(=O)c2ccc(N3CCCC3=O)cc2)c(=O)[nH]c1=O,0,-,-,-,-,-,-
SMILES,DYRK1A inh,STK33 inh,HIF activator,PP1 counter,PP5 inh,PP1 confirm,PP5 counter
Cc1ccc(-c2cc(C(=O)Nc3ccc(S(=O)(=O)N4CC(C)OC(C)C4)cc3)[nH]n2)c(O)c1 (stereo not drawn),0,0,0,19,0,16,0
CCCCN1C(=O)C(=O)N(CC(=O)Nc2sc(C)c(C)c2C(=O)OC)C1=O,-,0,-,0,0,-,-
O=C(Nc1ccc(Nc2ccncc2)cc1)c1ccc(Nc2ccnc3ccc([N+](=O)[O-])cc23)cc1[N+](=O)[O-],0,0,0,41,0,0,0
Cc1cc(C)nc(-n2nc(C)c3c(=O)[nH]c(C(F)(F)F)nc32)n1,0,0,0,19,0,0,0
Cc1nn(-c2cc(N3CCCC3)ccc2[N+](=O)[O-])c(=O)c2ccccc12,0,0,0,0,0,-,-
NC(=O)c1nc(-c2ccccc2)c(-c2ccccc2)[nH]c1=O,0,0,0,19.9,0,15.8,0
O=C(C1=C[C@@H]2[C@H]3C(=O)N(c4ccccc4Cl)C(=O)[C@H]3[C@@H](C(=O)c3ccc(Cl)cc3)N2C=C1)c1ccccc1,-,0,0,23,0,18,0
CS(=O)(=O)c1ccc(Cl)c(NC(=O)COC(=O)CCN2C(=O)C3CC=CCC3C2=O)c1 (stereo not drawn),0,-,-,-,-,-,-
Cn1c(=O)c(C(=O)CN2CCc3ccccc32)c(N)n(Cc2ccccc2)c1=O,0,0,0,22,0,0,0
CCOC(=O)c1c(NC(=O)C2C3CCC(O3)C2C(=O)O)sc(C)c1-c1ccc(C)cc1 (stereo not drawn),0,0,0,20,33,0,13
Cc1nn(CC(=O)OCC(=O)NCCc2ccc(F)cc2)c(C)c1[N+](=O)[O-],0,0,-,-,-,-,-
COc1ccc(S(=O)(=O)N2CCCCC2)cc1NC(=O)CCCOc1ccc(C)cc1,0,0,-,0,0,-,-
CCCCCCSc1cc(-c2nc3cc(C)ccn3c2NCCCC)ccc1OC,-,0,0,26.2,0,0,0
CCOC(=O)c1c(NC(=O)/C=C/C(=O)O)sc(C)c1-c1ccc(C(C)(C)C)cc1,0,0,0,18,0,18,0
Cc1cc(C(=O)Nc2nc(-c3ccccn3)cs2)ccc1[N+](=O)[O-],0,0,0,0,0,-,-
CC(=O)Nc1ccc2sc(NC(=O)CN3CCOCC3)nc2c1,0,0,0,-,-,-,-
CCC(=O)NC(c1ccc(C)cc1)c1cc([N+](=O)[O-])c2cccnc2c1O (stereo not drawn),0,0,0,39,0,0,12
O=C(O)c1ccc(NC(=O)C2C3CCC(O3)C2C(=O)O)cc1 (stereo not drawn),0,0,0,75,79,31,37
CCn1c(=O)cc(SCC(=O)N2CCOCC2)c2ccccc21,0,0,0,0,0,-,-
C=C(C(=O)O)C1CCC2(C)CCCC(C)(O)C2C1 (stereo not drawn),0,0,0,0,0,-,-
CCn1c(=O)c(-c2cc(=O)[nH][nH]2)c(O)c2ccccc21,0,0,0,0,0,-,-
C=CCOc1ccc(/C=C2\SC(=S)N(NS(=O)(=O)c3ccc(C)cc3)C2=O)cc1,0,0,0,25,0,17,0
O=c1cc(-c2ccccc2)cc(-c2ccccc2)n1O,0,0,0,20,0,0,0
Cn1cc(C(=O)N/N=C/c2c(O)ccc3ccccc23)ccc1=O,0,0,87.7,26.9,0,28.9,0
